Avidin bead fluor: avidin bead compound fluorescence profile. fluorescence (KMESF) at 10 µM. AID 1775. Avidin beads, compound fluorescence 488/530 nm, flow cytometry; hits give high values. hit rate 0.38% among 220,000; in the data active = fluorescence above about 47
RGS8-Gao: modulates binding of RGS8 to human Galphao; hit rate 0.34% among 220,000; response (percent of control binding), % at 10 µM; multiplexed bead flow cytometry; actives lie on both sides; P09471; in the data active = response below about 60% or above about 140%; inactive = in between;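 note: Galphao activated as the GDP aluminium fluoride complex binding bead-coupled RGS8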
Target sequence (P09471 whole entry, looked up): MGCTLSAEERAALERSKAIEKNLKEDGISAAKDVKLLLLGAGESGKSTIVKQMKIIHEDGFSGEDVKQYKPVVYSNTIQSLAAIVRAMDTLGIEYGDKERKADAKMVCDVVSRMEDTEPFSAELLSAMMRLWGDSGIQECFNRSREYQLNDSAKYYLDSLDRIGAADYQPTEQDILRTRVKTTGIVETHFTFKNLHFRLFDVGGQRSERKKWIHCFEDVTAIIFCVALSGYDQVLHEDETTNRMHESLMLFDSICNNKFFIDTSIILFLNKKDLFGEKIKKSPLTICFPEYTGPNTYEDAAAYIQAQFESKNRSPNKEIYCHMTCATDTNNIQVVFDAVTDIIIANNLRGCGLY
RGS7-Gao reg: human RGS7-Galphao interaction regulation; Multiplexed bead flow cytometry, RGS7-Galphao binding; actives lie on both sides; hit rate 0.35% among 220,000; binding response (% of control), % at 10 µM; in the data active = binding response below about 49% or above about 150%; inconclusive = no clear call, values can overlap the other calls; inactive = in between;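 note: fluorescent Galphao held in activated GDP-AlF4 state binding bead-coupled RGS7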
GSH fluor: GSH bead compound fluorescence profile. GSH beads flow cytometry, compound fluorescence 488/530 nm; hits give high values. fluorescence (KMESF) at 10 µM. hit rate 0.25% among 190,000. AID 1776; in the data active = fluorescence above about 89;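 note: glutathione beads carrying GST-tagged Bcl family fusion proteins plus one bare bead set; values are compound well signal with DMSO vehicle wells as background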
RGS4-Gao reg: modulates binding of RGS4 to human Galphao. P09471. Multiplexed bead flow cytometry; actives lie on both sides. binding response (% of control), % at 10 µM. hit rate 0.33% among 220,000; in the data active = binding response below about 49% or above about 150%; inactive = in between;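 note: fluorescent Galphao activated with aluminum fluoride binding bead-coupled RGS4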
RGS16-Gao HTS: RGS16-Galphao interaction regulator (human); O15492+P09471; bead-based flow cytometry RGS16-Galphao binding, fluorescence; actives lie on both sides; binding response (% of control), % at 10 µM; hit rate 0.38% among 220,000; AID 1441; call rule not given here;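 note: Galphao activated by GDP with aluminum fluoride before binding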
Target sequence (O15492 whole entry, looked up): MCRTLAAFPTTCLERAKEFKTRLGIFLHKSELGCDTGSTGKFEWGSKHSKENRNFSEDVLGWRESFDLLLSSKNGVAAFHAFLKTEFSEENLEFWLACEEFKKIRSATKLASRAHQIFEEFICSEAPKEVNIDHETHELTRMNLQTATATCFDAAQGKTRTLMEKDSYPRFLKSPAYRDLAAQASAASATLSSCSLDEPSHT
Target sequence (P09471 whole entry, looked up): as the sequence (P09471 whole entry, looked up) above
* hit, by the source's call. In the library only some 1.2% were active in any assay of this set; here they are far more common.

What do the screens show for `O=S1(=O)[C@H]2CC3O[C@]2(C[C@@H]3c2ccc(F)cc2)CN1Cc1ccc(Cl)cc1`?
Avidin bead fluor: 8; RGS8-Gao: 95; RGS7-Gao reg: inconclusive; RGS4-Gao reg: 89; RGS16-Gao HTS: 92

Results for COc1ccc(NC(=O)CSc2ccc3c4c(cccc24)C(=O)c2ccccc2-3)cc1 ?
Avidin bead fluor: 49*; RGS8-Gao: 98; RGS7-Gao reg: 114; GSH fluor: 20; RGS4-Gao reg: 103; RGS16-Gao HTS: 102

Results for CN(C)C(=O)NC(NC(=S)Nc1ccccc1)C(Cl)(Cl)Cl (stereo not drawn) ?
Avidin bead fluor: 8; RGS8-Gao: 91; RGS7-Gao reg: 85; GSH fluor: 12; RGS4-Gao reg: 95; RGS16-Gao HTS: 97

How did Cc1cc(C(=O)OCC(=O)c2ccc(Br)s2)c(C)o1 do in these assays?
Avidin bead fluor: 7; RGS8-Gao: 91; RGS7-Gao reg: 82; GSH fluor: 269*; RGS4-Gao reg: 83; RGS16-Gao HTS: 86

Results for CC(NC(=S)Nc1ccc(Cl)cc1)C(c1ccccc1)N1CCOCC1 (stereo not drawn) ?
Avidin bead fluor: 10; RGS8-Gao: 101; RGS7-Gao reg: 100; GSH fluor: 10; RGS4-Gao reg: 103; RGS16-Gao HTS: 101

How did OCCNNC(=S)NC1CC2C=CC1C2 (stereo not drawn) do in these assays?
Avidin bead fluor: 10; RGS8-Gao: 101; RGS7-Gao reg: inconclusive; RGS4-Gao reg: 99; RGS16-Gao HTS: 101

Results for COc1cc(C2/C(=C(/O)c3ccc(OCC(C)C)cc3)C(=O)C(=O)N2CCN(C)C)ccc1O (stereo not drawn) ?
Avidin bead fluor: 8; RGS8-Gao: 117; RGS7-Gao reg: 113; GSH fluor: 262*; RGS4-Gao reg: 121; RGS16-Gao HTS: 142

How did O=C(O)c1cc(N/N=C/C(Cl)=C/c2ccccc2)ccc1Cl do in these assays?
Avidin bead fluor: 9; RGS8-Gao: 100; RGS7-Gao reg: inconclusive; GSH fluor: 14; RGS4-Gao reg: 104; RGS16-Gao HTS: 104

Results for COc1ccc(C(=O)Nc2ccc(N3CCOCC3)cc2)cc1OC ?
Avidin bead fluor: 99*; RGS8-Gao: 99; RGS7-Gao reg: 129; GSH fluor: 35; RGS4-Gao reg: 112; RGS16-Gao HTS: 103

What do the screens show for `Cc1ccc(S(=O)(=O)Nc2nc(C)cc(NCCN)n2)cc1`?
Avidin bead fluor: 7; RGS8-Gao: 99; RGS7-Gao reg: 99; GSH fluor: 279*; RGS4-Gao reg: 98; RGS16-Gao HTS: 103

How did COCCN(C(=O)CCc1ccccc1OC)c1nnc(-c2cccnc2)s1 do in these assays?
Avidin bead fluor: 12; RGS8-Gao: 102; RGS7-Gao reg: 102; GSH fluor: 10; RGS4-Gao reg: 102; RGS16-Gao HTS: 106

What do the screens show for `C=CCSc1nc(C)c(CC(=O)OCC(C)C)c(=O)[nH]1`?
Avidin bead fluor: 48*; RGS8-Gao: 101; RGS7-Gao reg: 108; GSH fluor: 18; RGS4-Gao reg: 102; RGS16-Gao HTS: 106

How did NCC12CC3CC(CC(O)(C3)C1)C2 do in these assays?
Avidin bead fluor: 7; RGS8-Gao: 103; RGS7-Gao reg: 101; GSH fluor: 262*; RGS4-Gao reg: 103; RGS16-Gao HTS: 102

How did CCOC(=O)c1nn(-c2ccccc2)c(=O)cc1SC(C)C do in these assays?
Avidin bead fluor: 21; RGS8-Gao: 108; RGS7-Gao reg: 102; GSH fluor: 25; RGS4-Gao reg: 103; RGS16-Gao HTS: 134

Results for O=C(NNC1=NCCC1)c1ccc(Br)cc1 ?
Avidin bead fluor: 5; RGS8-Gao: 136; RGS7-Gao reg: 111; GSH fluor: 261*; RGS4-Gao reg: 115; RGS16-Gao HTS: 213

Results for CC(=O)N/C(=C/c1ccc(OS(=O)(=O)c2ccc(C)cc2)cc1)C(=O)Nc1ccc(C(=O)O)cc1 ?
Avidin bead fluor: 8; RGS8-Gao: 98; RGS7-Gao reg: inconclusive; RGS4-Gao reg: 97; RGS16-Gao HTS: 95

How did Cn1c(=O)[nH]c(Nc2ccccc2)c([N+](=O)[O-])c1=O do in these assays?
Avidin bead fluor: 8; RGS8-Gao: 102; RGS7-Gao reg: inconclusive; GSH fluor: 14; RGS4-Gao reg: 103; RGS16-Gao HTS: 99

What do the screens show for `Cc1ccc(C)c(-c2nc3cc(N)ccc3o2)c1`?
Avidin bead fluor: 61*; RGS8-Gao: 97; RGS7-Gao reg: 106; GSH fluor: 14; RGS4-Gao reg: 101; RGS16-Gao HTS: 90

Results for CSc1ccccc1NS(=O)(=O)c1ccccc1 ?
Avidin bead fluor: 48*; RGS8-Gao: 103; RGS7-Gao reg: 104; GSH fluor: 21; RGS4-Gao reg: 102; RGS16-Gao HTS: 104

What do the screens show for `CN1CCCC(OC(=O)c2cc(Cl)ccc2Cl)C1` (stereo not drawn)?
Avidin bead fluor: 7; RGS8-Gao: 100; RGS7-Gao reg: 100; GSH fluor: 258*; RGS4-Gao reg: 97; RGS16-Gao HTS: 102

Results for COC(=O)c1c(-c2c(Cl)cccc2Cl)noc1C(=O)NNC(=O)N(C)C ?
Avidin bead fluor: 7; RGS8-Gao: 103; RGS7-Gao reg: inconclusive; RGS4-Gao reg: 106; RGS16-Gao HTS: 104

Results for CCOc1ccccc1N1CC(C(=O)Nc2cccc(S(=O)(=O)N3CCCCC3)c2)CC1=O (stereo not drawn) ?
Avidin bead fluor: 54*; RGS8-Gao: 100; RGS7-Gao reg: inconclusive; GSH fluor: 13; RGS4-Gao reg: 112; RGS16-Gao HTS: 103

What do the screens show for `CC1=Nc2cccc([N+](=O)[O-])c2NC(=O)C1`?
Avidin bead fluor: 8; RGS8-Gao: 106; RGS7-Gao reg: 97; GSH fluor: 14; RGS4-Gao reg: 106; RGS16-Gao HTS: 105

How did CN(C)CCn1c(=O)n(-c2cccc(Cl)c2)c(=O)c2c3c(sc21)CCCCC3 do in these assays?
Avidin bead fluor: 7; RGS8-Gao: 101; RGS7-Gao reg: inconclusive; RGS4-Gao reg: 102; RGS16-Gao HTS: 103

What do the screens show for `Cc1cc(C)c(NC(=S)NC(CO)(CO)CO)c(C)c1`?
Avidin bead fluor: 8; RGS8-Gao: 100; RGS7-Gao reg: inconclusive; RGS4-Gao reg: 100; RGS16-Gao HTS: 101

Results for Cc1nc(/C(=N/O)C(N)=O)cs1 ?
Avidin bead fluor: 5; RGS8-Gao: 99; RGS7-Gao reg: inconclusive; RGS4-Gao reg: 99; RGS16-Gao HTS: 100

How did Cc1c(C)c(C)c(CN2CCCC2)c(C)c1C do in these assays?
Avidin bead fluor: 3; RGS8-Gao: 100; RGS7-Gao reg: inconclusive; RGS4-Gao reg: 103; RGS16-Gao HTS: 100

What do the screens show for `CCOC(=O)c1c(NC(=O)Cn2cnc([N+](=O)[O-])n2)sc2c1CCCC2`?
Avidin bead fluor: 9; RGS8-Gao: 99; RGS7-Gao reg: 103; GSH fluor: 11; RGS4-Gao reg: 98; RGS16-Gao HTS: 91

Source: PubChem BioAssay
